# According to PubChem BioAssay (EPA / NIEHS):
# The source made the active and inactive calls. How the source made its calls: active means hit-call score of the fitted dose curve at least 0.9, where 1 is the maximum; inactive means score below 0.9.
# What was measured:
# [1] = read-out: Matrix Metallopeptidase 9 (MMP9), MMP9 (gene 4318); assay: BSK_KF3CT_MMP9: BioMAP Diversity Plus: KF3CT Assay for Matrix Metallopeptidase 9 (MMP9) Biomarker Activity (AID 2283074); details: primary human keratinocytes with fibroblasts; actives raise or lower the signal;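 on AC50: MMP9 protein level quantified by ELISA in the co-culture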
# In short: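 Human keratinocyte/foreskin fibroblast co-culture; compound added; 24 h; MMP-9 by ELISA; bidirectional fit vs DMSO baseline.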
# [2] = read-out: urokinase plasminogen activator (uPA), PLAU (gene 5328); assay: BSK_KF3CT_uPA: BioMAP Diversity Plus: KF3CT Assay for urokinase plasminogen activator (uPA) Biomarker Activity (AID 2283075); details: primary human keratinocytes with fibroblasts; actives raise or lower the signal
# In short: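 ELISA readout of uPA, analyzed for signal gain or loss relative to DMSO, from a human primary keratinocyte–foreskin fibroblast co-culture measured 24 h after chemical treatment.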
# CD40, CD40 (gene 958) [3] = assay: BSK_LPS_CD40: BioMAP Diversity Plus: LPS Assay for CD40 Biomarker Activity (AID 2283076); details: primary human HUVEC with PBMC; actives raise or lower the signal
# In short: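 In the LPS system of human endothelial cells with peripheral blood mononuclear cells, CD40 levels were read by ELISA 24 h post-treatment. Signal changes in either direction were fitted against the DMSO baseline, with parallel SRB protein staining.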
# [4] = read-out: E-selectin (Homo sapiens) (UniProt P16581); assay: BSK_LPS_Eselectin: BioMAP Diversity Plus: LPS Assay for Eselectin Biomarker Activity (AID 2283077); details: primary human HUVEC with PBMC; actives raise or lower the signal
# In short: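 E-selectin ELISA on LPS-stimulated endothelial cell/PBMC co-cultures, read 24 h post-treatment; gains and losses fitted against DMSO. Parallel SRB staining (0.1% SRB after 10% TCA fixation, 560 nm) flags overt cytotoxicity.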
# [5] = read-out: Interleukin-8 (IL8), CXCL8 (gene 3576); assay: BSK_LPS_IL8: BioMAP Diversity Plus: LPS Assay for Interleukin-8 (IL8) Biomarker Activity (AID 2283078); details: primary human HUVEC with PBMC; actives raise or lower the signal
# In short: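 ELISA read-out of IL-8 after 24 h chemical treatment of LPS-activated endothelial/PBMC human primary co-cultures. Changes either up or down relative to DMSO; overt cytotoxicity checked by sulforhodamine B staining in parallel wells.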
# [6] = BSK_LPS_SRB: Viability Assessment in the BioMAP Diversity Plus: LPS Assay (AID 2283079); details: primary human HUVEC with PBMC;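 further: total protein by sulforhodamine B absorbance as a cytotoxicity measure; measured one day after compound addition; fitted in both directions against DMSO so loss or gain of signal counts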
# In short: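 SRB viability endpoint: cells fixed with 10% TCA, stained with 0.1% SRB, read at 560 nm, 24 h post-dose. HUVEC/PBMC co-culture; signal change in either direction scored relative to DMSO.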
# [7] = read-out: Interleukin-1 alpha (IL1a), IL1A (gene 3552); assay: BSK_LPS_IL1a: BioMAP Diversity Plus: LPS Assay for Interleukin-1 alpha (IL1a) Biomarker Activity (AID 2283080); details: primary human HUVEC with PBMC; actives raise or lower the signal
# In short: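 Readout is IL-1a level by ELISA, 24 h post-dose, fitted as gain or loss relative to DMSO. System: LPS-activated human primary co-culture of vascular endothelium and peripheral blood mononuclear cells, with parallel SRB total-protein cytotoxicity.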
# [8] = read-out: Monocyte Chemoattractant Protein-1 (MCP1), CCL2 (gene 6347); assay: BSK_LPS_MCP1: BioMAP Diversity Plus: LPS Assay for Monocyte Chemoattractant Protein-1 (MCP1) Biomarker Activity (AID 2283081); details: primary human HUVEC with PBMC; actives raise or lower the signal;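 on AC50: secreted MCP-1 protein quantified by ELISA in culture supernatant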
# In short: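 Secreted MCP-1 read by ELISA at 24 h post-dosing in an LPS-activated co-culture of endothelial cells with peripheral blood mononuclear cells. Fits run in both directions, DMSO as baseline; parallel SRB staining tracks overt cytotoxicity.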
# [9] = BSK_LPS_PGE2: BioMAP Diversity Plus: LPS Assay for Prostaglandin E2 (PGE2) Biomarker Activity (AID 2283082); details: primary human HUVEC with PBMC; actives raise or lower the signal;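 on AC50: secreted prostaglandin E2 measured by ELISA in LPS-stimulated co-culture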
# In short: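 HUVEC plus human PBMC co-culture stimulated with LPS; secreted PGE2 quantified by ELISA 24 h after chemical dosing. Activity fitted bidirectionally against DMSO baseline; parallel SRB staining (0.1% SRB after 10% TCA fixation, 560 nm) flags overt cytotoxicity.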
# [10] = read-out: Macrophage colony-stimulating factor (MCSF), CSF1 (gene 1435); assay: BSK_LPS_MCSF: BioMAP Diversity Plus: LPS Assay for Macrophage colony-stimulating factor (MCSF) Biomarker Activity (AID 2283083); details: primary human HUVEC with PBMC; actives raise or lower the signal
# In short: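 Bidirectional fitting against DMSO was applied to M-CSF levels read by ELISA at 24 h post-dose. The system pairs human umbilical vein endothelium with peripheral blood mononuclear cells; parallel SRB staining tracked cytotoxicity.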
# [11] = read-out: Tissue Factor, F3 (gene 2152); assay: BSK_LPS_TissueFactor: BioMAP Diversity Plus: LPS Assay for Tissue Factor Biomarker Activity (AID 2283084); details: primary human HUVEC with PBMC; actives raise or lower the signal
# In short: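 Compound was added to an endothelial cell/PBMC co-culture, and after 24 h tissue factor (CD142) was read by ELISA. Gain or loss of signal was fitted against a DMSO baseline, and parallel SRB staining (560 nm) tracked overt cytotoxicity.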
# [12] = read-out: Tumor necrosis factor (Homo sapiens) (UniProt P01375); assay: BSK_LPS_TNFa: BioMAP Diversity Plus: LPS Assay for Tumour Necrosis Factor alpha (TNFa) Biomarker Activity (AID 2283085); details: primary human HUVEC with PBMC; actives raise or lower the signal
# In short: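 Human umbilical vein endothelial cells co-cultured with PBMC and stimulated with LPS. TNFa was measured by ELISA 24 h after chemical dosing, fitted bidirectionally relative to DMSO.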
# [13] = read-out: Vascular cell adhesion molecule 1 (VCAM1), VCAM1 (gene 7412); assay: BSK_LPS_VCAM1: BioMAP Diversity Plus: LPS Assay for Vascular cell adhesion molecule 1 (VCAM1) Biomarker Activity (AID 2283086); details: primary human HUVEC with PBMC; actives raise or lower the signal
# In short: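 Human umbilical vein endothelial cells co-cultured with PBMC and stimulated with LPS; VCAM-1 measured by ELISA 24 h after dosing. Bidirectional curve fitting against DMSO baseline; cytotoxicity tracked in parallel by SRB total-protein staining.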
# CD38, CD38 (gene 952) = assay: BSK_SAg_CD38: BioMAP Diversity Plus: SAg Assay for CD38 Biomarker Activity (AID 2283087); details: primary human HUVEC with PBMC; actives raise or lower the signal
# In short: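 Human HUVEC plus PBMC co-culture stimulated with superantigen; CD38 measured by ELISA 24 h after chemical dosing. Fluorescence read-out, bidirectional fit against DMSO; cytotoxicity tracked in parallel by SRB and Alamar Blue.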
# CD40, CD40 (gene 958) [14] = assay: BSK_SAg_CD40: BioMAP Diversity Plus: SAg Assay for CD40 Biomarker Activity (AID 2283088); details: primary human HUVEC with PBMC; actives raise or lower the signal
# In short: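 CD40 is measured by fluorescence ELISA in an endothelial/PBMC primary human co-culture at 24 h post-dose. Fitting is bidirectional, DMSO baseline. Parallel SRB staining (560 nm) flags cytotoxicity.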
# CD69, CD69 (gene 969) = assay: BSK_SAg_CD69: BioMAP Diversity Plus: SAg Assay for CD69 Biomarker Activity (AID 2283089); details: primary human HUVEC with PBMC; actives raise or lower the signal
# In short: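 Values derive from bidirectional fitting relative to DMSO vehicle. Cells: umbilical vein endothelium plus peripheral blood mononuclear cells, treated 24 h before fluorescent ELISA for CD69.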
# [15] = read-out: Monocyte Chemoattractant Protein-1 (MCP1), CCL2 (gene 6347); assay: BSK_SAg_MCP1: BioMAP Diversity Plus: SAg Assay for Monocyte Chemoattractant Protein-1 (MCP1) Biomarker Activity (AID 2283090); details: primary human HUVEC with PBMC; actives raise or lower the signal
# In short: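 MCP-1 levels in the endothelial–PBMC SAg co-culture were quantified by ELISA at 24 h post-dosing; both increases and decreases versus DMSO scored. Cytotoxicity monitored by SRB total protein in parallel cultures.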
# [16] = read-out: Monokine induced gamma interferon (MIG), CXCL9 (gene 4283); assay: BSK_SAg_MIG: BioMAP Diversity Plus: SAg Assay for Monokine induced gamma interferon (MIG) Biomarker Activity (AID 2283092); details: primary human HUVEC with PBMC; actives raise or lower the signal
# In short: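 Values reflect bidirectional fitting of ELISA-measured MIG against DMSO vehicle, taken 24 h after dosing of a co-culture of human umbilical vein endothelial cells and peripheral blood mononuclear cells.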
# [17] = BSK_SAg_PBMCCytotoxicity: PBMC Cytotoxicity Assessment in the BioMAP Diversity Plus: SAg Assay (AID 2283093); details: primary human HUVEC with PBMC;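 further: PBMC viability measured as Alamar Blue reduction fluorescence at 546/580 nm; fitted both ways against DMSO so a hit may be loss or gain of signal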
# In short: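 Compound added to 75,000 PBMC/well for 1 h; SEB and TSST-1 then added at 20 ng/mL final each; 90 h incubation; Alamar Blue 6 h; read 546/580 nm ex/em. Activity fitted bidirectionally relative to DMSO baseline.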
# [18] = read-out: E-selectin (Homo sapiens) (UniProt P16581); assay: BSK_SAg_Eselectin: BioMAP Diversity Plus: SAg Assay for Eselectin Biomarker Activity (AID 2283091); details: primary human HUVEC with PBMC; actives raise or lower the signal
# In short: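 Cell-surface E-selectin is read by ELISA at 24 h in the SAg co-culture of HUVEC and PBMC. Curves are fitted in both directions relative to DMSO. Parallel SRB total-protein staining tracks overt toxicity.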
# Sequence of Tumor necrosis factor (Homo sapiens) (P01375 whole entry, looked up): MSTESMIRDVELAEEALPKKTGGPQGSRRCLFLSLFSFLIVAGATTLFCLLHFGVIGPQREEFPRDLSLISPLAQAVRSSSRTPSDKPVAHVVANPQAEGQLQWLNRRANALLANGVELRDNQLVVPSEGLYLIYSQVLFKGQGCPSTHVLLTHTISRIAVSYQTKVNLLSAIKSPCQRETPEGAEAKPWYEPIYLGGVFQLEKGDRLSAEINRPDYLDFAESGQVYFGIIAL
# Sequence of E-selectin (Homo sapiens) (P16581 whole entry, looked up): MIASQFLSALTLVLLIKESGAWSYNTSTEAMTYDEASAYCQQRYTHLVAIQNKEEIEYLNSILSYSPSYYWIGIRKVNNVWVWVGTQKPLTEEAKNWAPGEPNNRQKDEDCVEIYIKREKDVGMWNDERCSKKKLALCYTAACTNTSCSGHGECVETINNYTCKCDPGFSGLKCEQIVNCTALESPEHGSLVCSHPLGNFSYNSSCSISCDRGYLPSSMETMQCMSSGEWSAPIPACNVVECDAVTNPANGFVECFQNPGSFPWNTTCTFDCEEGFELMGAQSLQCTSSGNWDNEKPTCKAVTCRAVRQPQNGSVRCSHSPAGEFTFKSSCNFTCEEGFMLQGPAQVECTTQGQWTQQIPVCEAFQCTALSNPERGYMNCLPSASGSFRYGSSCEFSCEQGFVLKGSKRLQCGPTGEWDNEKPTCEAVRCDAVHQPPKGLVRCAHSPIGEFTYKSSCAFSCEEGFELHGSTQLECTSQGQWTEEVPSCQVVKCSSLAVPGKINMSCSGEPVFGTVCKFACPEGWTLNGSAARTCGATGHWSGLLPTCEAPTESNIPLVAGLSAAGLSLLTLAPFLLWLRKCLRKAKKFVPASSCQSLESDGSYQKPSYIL
smiles,measurement,setting,value
O=[N+]([O-])c1ccc(Oc2ccc(Cl)cc2Cl)cc1,AC50,[1],8.09 µM (active)
same,outcome,[2],inactive
same,AC50,"CD40, CD40 (gene 958) [3]",20 µM (active)
same,outcome,[4],inactive
same,outcome,[5],inactive
same,outcome,[6],inactive
same,AC50,[7],27.2 µM (active)
same,AC50,[8],25.7 µM (active)
same,outcome,[9],inactive
same,AC50,[10],31.1 µM (active)
same,outcome,[11],inactive
same,outcome,[12],inactive
same,outcome,[13],inactive
same,AC50,"CD38, CD38 (gene 952)",29.8 µM (active)
same,AC50,"CD40, CD40 (gene 958) [14]",20 µM (active)
same,outcome,"CD69, CD69 (gene 969)",inactive
same,AC50,[15],29.1 µM (active)
same,outcome,[16],inactive
same,outcome,[17],inactive
Nc1ccc(N=Nc2ccccc2)cc1,AC50,[1],20 µM (active)
same,outcome,[2],inactive
same,outcome,"CD40, CD40 (gene 958) [3]",inactive
same,outcome,[4],inactive
same,outcome,[5],inactive
same,outcome,[6],inactive
same,outcome,[7],inactive
same,outcome,[8],inactive
same,AC50,[9],3.55 µM (active)
same,outcome,[10],inactive
same,outcome,[11],inactive
same,AC50,[12],6.01 µM (active)
same,outcome,"CD38, CD38 (gene 952)",inactive
same,outcome,"CD40, CD40 (gene 958) [14]",inactive
same,outcome,"CD69, CD69 (gene 969)",inactive
same,outcome,[15],inactive
same,outcome,[16],inactive
same,outcome,[17],inactive
c1ccc2c(c1)-c1cccc3cccc-2c13,AC50,[1],28.9 µM (active)
same,outcome,[2],inactive
same,outcome,"CD40, CD40 (gene 958) [3]",inactive
same,outcome,[4],inactive
same,outcome,[5],inactive
same,outcome,[6],inactive
same,outcome,[7],inactive
same,outcome,[8],inactive
same,outcome,[9],inactive
same,outcome,[10],inactive
same,outcome,[11],inactive
same,AC50,[12],4.36 µM (active)
same,outcome,"CD38, CD38 (gene 952)",inactive
same,AC50,"CD40, CD40 (gene 958) [14]",31.2 µM (active)
same,outcome,"CD69, CD69 (gene 969)",inactive
same,outcome,[15],inactive
same,AC50,[18],31.6 µM (active)
same,outcome,[16],inactive
same,outcome,[17],inactive
Cc1cccc(N)c1N,outcome,[1],inactive
same,outcome,[2],inactive
same,AC50,"CD40, CD40 (gene 958) [3]",7.51 µM (active)
same,outcome,[4],inactive
same,AC50,[5],20 µM (active)
same,outcome,[6],inactive
same,outcome,[7],inactive
same,outcome,[8],inactive
same,AC50,[9],20 µM (active)
same,AC50,[10],7.16 µM (active)
same,outcome,[11],inactive
same,outcome,[12],inactive
same,outcome,"CD38, CD38 (gene 952)",inactive
same,outcome,"CD40, CD40 (gene 958) [14]",inactive
same,outcome,"CD69, CD69 (gene 969)",inactive
same,outcome,[15],inactive
same,outcome,[18],inactive
same,outcome,[16],inactive
same,outcome,[17],inactive
